# Results filed as inconclusive are left out. Calls of active or inactive are those of the source. How the source made its calls, unless noted: active means hit-call score of the fitted dose curve at least 0.9, where 1 is the maximum; inconclusive means response in the unintended direction; inactive means score below 0.9. Peptide text beside a SMILES is read from it.
# Experiments:
# [1] = ATG_TCF_b_cat_CIS: Attagene CIS-FACTORIAL HepG2 Assay for human T-Cell-Factor with beta-catenin (TCF/b-cat) (AID 2282965; active means hit-call score of the fitted dose curve at least 0.9, where 1 is the maximum; inactive means score below 0.9); details: HepG2 TCF/beta-catenin cis-reporter transcription, actives raise or lower the signal
# Method in brief: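 Endogenous transcription factor activity is captured through cis-promoter reporter constructs transiently introduced into human HepG2 liver cells. Induced reporter mRNA is measured after 24 h and fitted bidirectionally relative to DMSO.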
# [2] = ATG_TAL_CIS: Attagene CIS-FACTORIAL HepG2 Assay for human TAL Basal Promoter (AID 2282966; active means hit-call score of the fitted dose curve at least 0.9, where 1 is the maximum; inactive means score below 0.9;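 further: background control endpoint measuring basal TAL promoter reporter mRNA not a specific factor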); details: HepG2 Attagene cis-factorial TAL promoter reporter; actives raise or lower the signal
# Method in brief: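 HepG2, transient MRTU transfection, 24 h compound exposure; RNA → oligo(dT) RT → PCR → 6-FAM primer extension → HpaI digest → CE fluorescence. Bidirectional curve fit vs DMSO. Background-control readout.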
# [3] = ATG_TGFb_CIS: Attagene CIS-FACTORIAL HepG2 Assay for human Transforming Growth Factor (TGF) (AID 2282967; active means hit-call score of the fitted dose curve at least 0.9, where 1 is the maximum; inactive means score below 0.9); details: HepG2 Attagene CIS TGFb reporter, mRNA transcription; actives raise or lower the signal
# Method in brief: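 After a 24-hour incubation with compound, transfected HepG2 cells were lysed for RNA; reporter cDNA was amplified, fluorescently end-labeled and separated by CE. DMSO served as baseline for bidirectional fits.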
# [4] = molecular target: X-box-binding protein 1 (Homo sapiens) (UniProt P17861); experiment: ATG_Xbp1_CIS: Attagene CIS-FACTORIAL HepG2 Assay for human X-box Binding Protein 1 (XBP1) (AID 2282972; active means hit-call score of the fitted dose curve at least 0.9, where 1 is the maximum; inactive means score below 0.9); details: HepG2 XBP1 cis-element reporter, Attagene multiplex; actives raise or lower the signal
# Method in brief: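 Changes in reporter transcript abundance, read by RT-PCR and capillary electrophoresis, reflect endogenous transcription factor activity. Transfected HepG2 cells received compound for 24 hours; DMSO defined baseline for bidirectional analysis.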
# [5] = molecular target: Oxysterols receptor LXR-beta (Homo sapiens) (UniProt P55055); experiment: ATG_LXRb_TRANS: Attagene TRANS-FACTORIAL HepG2 Assay for human Liver X Receptor beta (LXRb) (AID 2282981); details: HepG2 Attagene TRANS GAL4-LXRb reporter, mRNA
# Method in brief: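 After 24 h of chemical treatment, transfected HepG2 cells yield total RNA; reporter cDNA is PCR-amplified, FAM-labelled, HpaI-cut and run on capillary electrophoresis. Signal reflects chimeric LXRb-Gal4 activity on GAL4-UAS reporters.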
# [6] = ATG_M_06_TRANS: Attagene TRANS-FACTORIAL HepG2 Assay for M06 Transcription Factor (Internal Marker) (AID 2282983); details: HepG2 Attagene TRANS M06 internal marker reporter
# Method in brief: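 Read-out: fluorescent reporter cDNA fragments resolved by capillary electrophoresis after RT-PCR and HpaI cut. Source cells were HepG2 carrying transfected multi-reporter GAL4 constructs, dosed 24 h. Increase over DMSO control analysed.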
# [7] = molecular target: Transcriptional activator Myb (Homo sapiens) (UniProt P10242); experiment: ATG_Myb_CIS: Attagene CIS-FACTORIAL HepG2 Assay for human Myeloblastosis (Myb) Proto-Oncogene Transcription Factor (AID 2282986; active means hit-call score of the fitted dose curve at least 0.9, where 1 is the maximum; inactive means score below 0.9); details: HepG2 Attagene CIS-FACTORIAL Myb reporter transcription; actives raise or lower the signal
# Method in brief: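 Reporter mRNA is quantified by RT-PCR and capillary electrophoresis 24 h after dosing HepG2 cells transfected with cis-regulated reporter units, which track endogenous transcription factor activity. Gain and loss of signal are fitted versus DMSO baseline.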
# [8] = ATG_VDRE_CIS: Attagene CIS-FACTORIAL HepG2 Assay for human Vitamin D Receptor Element (VDRE) (AID 2282968; active means hit-call score of the fitted dose curve at least 0.9, where 1 is the maximum; inactive means score below 0.9); details: HepG2 VDRE cis-reporter transcription, actives raise or lower the signal
# Method in brief: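 Measures endogenous factor activity through cis-element-driven reporter transcripts in transiently transfected HepG2. Cells are treated 24 h; reporter mRNA is quantified by RT-PCR and capillary electrophoresis; fitting is bidirectional.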
# [9] = molecular target: Hepatocyte nuclear factor 4-alpha (Homo sapiens) (UniProt P41235); experiment: ATG_HNF4a_TRANS: Attagene TRANS-FACTORIAL HepG2 Assay for human Hepatocyte Nuclear Factor 4 alpha (HNF4a) (AID 2282982); details: HepG2 HNF4a transactivation reporter, mRNA readout
# Method in brief: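 Multiplexed reporter assay: transfected HepG2, 24 h exposure, total RNA → oligo(dT) RT → PCR → 6-FAM extension → HpaI digest → CE fluorescence. DMSO = negative control.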
# [10] = molecular target: Estrogen receptor (Homo sapiens) (UniProt P03372); experiment: ATG_ERa_TRANS: Attagene TRANS-FACTORIAL HepG2 Assay for human Estrogen Receptor alpha (ERa) (AID 2282970); details: HepG2 Attagene TRANS ERa GAL4 reporter, mRNA
# Method in brief: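 Reporter mRNA induction after 24 hours, detected by fluorescent RT-PCR and capillary electrophoresis, gives the read-out. Cells are HepG2 transiently transfected with GAL4-UAS reporter transcription units responding to chimeric NR-Gal4. Activity is taken as gain of signal over DMSO baseline.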
# [11] = molecular target: Glucocorticoid receptor (Homo sapiens) (UniProt P04150); experiment: ATG_GR_TRANS: Attagene TRANS-FACTORIAL HepG2 Assay for human Glucocorticoid Receptor (GR) (AID 2282978); details: HepG2 Attagene TRANS GR reporter, mRNA transcription;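 further: activators score as hits since higher reporter transcript over DMSO is fitted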
# Method in brief: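 Readout is reporter transcript from a chimeric GR-Gal4 acting on GAL4-UAS in transfected human HepG2 liver cells after 24 h exposure, quantified by RT-PCR and capillary electrophoresis. Activation fitted upward against DMSO.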
# [12] = molecular target: Oxysterols receptor LXR-alpha (Homo sapiens) (UniProt Q13133); experiment: ATG_LXRa_TRANS: Attagene TRANS-FACTORIAL HepG2 Assay for human Liver X Receptor alpha (LXRa) (AID 2282980); details: HepG2 Attagene TRANS reporter, LXRa transactivation
# Method in brief: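 Read-out: reporter transcript levels by RT-PCR plus capillary electrophoresis, fluorescence intensity. Transiently transfected HepG2, exogenous NR-GAL4 chimera, GAL4-UAS reporters; 24 h compound exposure. Activity = increase over DMSO negative control.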
# [13] = ATG_M_32_TRANS: Attagene TRANS-FACTORIAL HepG2 Assay for M32 Transcription Factor (Internal Marker) (AID 2282984); details: HepG2 Attagene TRANS M32 internal marker reporter;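 further: transcript level of a background control reporter unit measured by RT-PCR and capillary electrophoresis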
# Method in brief: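 Cell-based TRANS-format assay in HepG2: exogenous chimeric GAL4 reporter units transiently expressed, compounds applied 24 h. Reporter mRNA detected by RT-PCR plus capillary electrophoresis; this readout is an internal background marker.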
# [14] = molecular target: Nuclear receptor subfamily 1 group I member 3 (Homo sapiens) (UniProt Q14994); experiment: ATG_CAR_TRANS: Attagene TRANS-FACTORIAL HepG2 Assay for human Constitutive Androstane Receptor (CAR) (AID 2282969); details: HepG2 Attagene TRANS-FACTORIAL CAR reporter;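 further: activators raise reporter mRNA above DMSO so AC50 marks induction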
# Method in brief: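 Signal is reporter mRNA induction relative to DMSO, measured 24 h after dosing by RT-PCR with fluorescent primer extension and capillary electrophoresis. Human HepG2 liver cells carried transiently transfected chimeric NR-Gal4/GAL4-UAS reporter constructs.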
# [15] = molecular target: Estrogen-related receptor gamma (Homo sapiens) (UniProt P62508); experiment: ATG_ERRg_TRANS: Attagene TRANS-FACTORIAL HepG2 Assay for human Estrogen-Related Receptor gamma (ERRg) (AID 2282977); details: HepG2 Attagene TRANS reporter, ERRg transactivation;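 further: hits increase reporter signal over DMSO so potencies reflect activators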
# Method in brief: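 Exogenous NR-Gal4 chimera activity was assessed in HepG2 cells bearing transfected GAL4-UAS reporters. After 24 h dosing, total RNA underwent RT-PCR, fluorescent primer extension and HpaI digestion before capillary electrophoresis, with gain of signal scored against DMSO.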
# [16] = molecular target: Bile acid receptor (Homo sapiens) (UniProt Q96RI1); experiment: ATG_FXR_TRANS: Attagene TRANS-FACTORIAL HepG2 Assay for Farnesoid X Receptor (FXR) (AID 2282979); details: HepG2 Attagene TRANS FXR-GAL4 reporter transcription;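 further: hits raise reporter mRNA above DMSO so AC50 marks FXR activation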
# Method in brief: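 Read-out: fluorescent reporter transcripts quantified by capillary electrophoresis after RT-PCR of total RNA. Source cells were HepG2 transiently carrying chimeric NR-GAL4 plus GAL4-UAS reporter units, dosed 24 h. Activity fitted upward relative to DMSO baseline.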
# [17] = ATG_M_19_TRANS: Attagene TRANS-FACTORIAL HepG2 Assay for M19 Transcription Factor (Internal Marker) (AID 2282974); details: HepG2 Attagene TRANS-FACTORIAL M19 internal marker reporter
# Method in brief: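 Background-control readout: after 24 h chemical exposure of transfected HepG2 carrying GAL4-driven reporter units, RNA was reverse-transcribed, amplified, fluorescently labeled and sized by capillary electrophoresis; gain-of-signal fit against DMSO.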
# [18] = molecular target: Nuclear receptor subfamily 4 group A member 2 (Homo sapiens) (UniProt P43354); experiment: ATG_NURR1_TRANS: Attagene TRANS-FACTORIAL HepG2 Assay for human Nuclear Receptor Related Protein 1 (NURR1) (AID 2282985); details: HepG2 Attagene TRANS reporter, mRNA readout
# Method in brief: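 Measures transcriptional activation by an exogenous NR-Gal4 chimera in transfected HepG2 liver cells. After 24 h, reporter RNA is reverse-transcribed, amplified and resolved by capillary electrophoresis; DMSO defines baseline.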
# [19] = ATG_GAL4_TRANS: Attagene TRANS-FACTORIAL HepG2 Assay for GAL4 (Internal Marker) (AID 2282976); details: HepG2 Attagene TRANS GAL4 internal marker reporter
# Method in brief: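 RT-PCR/capillary electrophoresis readout of reporter mRNA. HepG2, transient MRTU transfection (GAL4-UAS reporters), 24 h compound exposure. Background-control endpoint, positive direction vs DMSO baseline.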
# Sequence of Estrogen receptor (Homo sapiens) (P03372 whole entry, looked up, the tested form may be a part): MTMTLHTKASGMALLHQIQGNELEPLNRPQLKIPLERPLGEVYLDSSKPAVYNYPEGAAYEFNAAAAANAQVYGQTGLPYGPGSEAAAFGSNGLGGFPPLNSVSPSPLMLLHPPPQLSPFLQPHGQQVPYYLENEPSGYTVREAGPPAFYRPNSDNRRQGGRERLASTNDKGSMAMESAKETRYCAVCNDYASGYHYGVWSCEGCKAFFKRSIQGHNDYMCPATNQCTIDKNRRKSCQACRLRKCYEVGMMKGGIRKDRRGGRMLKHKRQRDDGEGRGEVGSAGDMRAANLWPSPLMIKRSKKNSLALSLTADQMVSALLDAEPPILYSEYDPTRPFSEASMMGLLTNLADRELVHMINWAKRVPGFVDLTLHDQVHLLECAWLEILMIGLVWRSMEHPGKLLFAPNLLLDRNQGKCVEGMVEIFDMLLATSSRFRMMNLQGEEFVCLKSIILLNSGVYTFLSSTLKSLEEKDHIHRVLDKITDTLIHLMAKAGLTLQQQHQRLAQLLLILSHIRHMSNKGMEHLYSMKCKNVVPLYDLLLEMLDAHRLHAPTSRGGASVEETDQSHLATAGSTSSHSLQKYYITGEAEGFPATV
# Sequence of Transcriptional activator Myb (Homo sapiens) (P10242 whole entry, looked up): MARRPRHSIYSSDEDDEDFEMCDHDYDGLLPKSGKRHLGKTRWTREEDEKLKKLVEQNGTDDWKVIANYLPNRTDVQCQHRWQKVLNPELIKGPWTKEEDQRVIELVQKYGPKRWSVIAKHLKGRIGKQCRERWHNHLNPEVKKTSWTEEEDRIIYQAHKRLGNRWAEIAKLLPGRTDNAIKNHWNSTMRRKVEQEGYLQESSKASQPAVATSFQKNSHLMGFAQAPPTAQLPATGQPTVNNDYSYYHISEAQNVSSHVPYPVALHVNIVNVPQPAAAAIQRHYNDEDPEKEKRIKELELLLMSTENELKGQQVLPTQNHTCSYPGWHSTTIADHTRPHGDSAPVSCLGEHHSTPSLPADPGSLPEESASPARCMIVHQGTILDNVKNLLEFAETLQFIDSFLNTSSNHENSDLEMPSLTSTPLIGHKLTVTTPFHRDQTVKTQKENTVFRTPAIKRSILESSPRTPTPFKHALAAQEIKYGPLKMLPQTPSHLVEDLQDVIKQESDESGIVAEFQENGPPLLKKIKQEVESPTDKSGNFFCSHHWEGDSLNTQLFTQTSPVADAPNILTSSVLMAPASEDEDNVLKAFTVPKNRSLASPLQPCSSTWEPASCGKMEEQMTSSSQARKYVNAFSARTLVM
# Sequence of Bile acid receptor (Homo sapiens) (Q96RI1 whole entry, looked up, the tested form may be a part): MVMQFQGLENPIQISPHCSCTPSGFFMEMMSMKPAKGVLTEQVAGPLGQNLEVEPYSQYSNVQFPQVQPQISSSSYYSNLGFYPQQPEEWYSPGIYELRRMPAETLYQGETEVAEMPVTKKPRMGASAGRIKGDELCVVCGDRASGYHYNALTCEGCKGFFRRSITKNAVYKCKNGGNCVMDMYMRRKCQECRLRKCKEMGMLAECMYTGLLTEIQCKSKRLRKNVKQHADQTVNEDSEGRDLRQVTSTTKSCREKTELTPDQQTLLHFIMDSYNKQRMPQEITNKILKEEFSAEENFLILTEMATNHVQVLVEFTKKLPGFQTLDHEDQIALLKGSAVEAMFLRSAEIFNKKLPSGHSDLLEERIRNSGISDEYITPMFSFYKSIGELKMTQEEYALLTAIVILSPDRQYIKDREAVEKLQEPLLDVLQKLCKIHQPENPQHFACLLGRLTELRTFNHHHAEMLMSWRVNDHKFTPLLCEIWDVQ
# Sequence of Oxysterols receptor LXR-alpha (Homo sapiens) (Q13133 whole entry, looked up, the tested form may be a part): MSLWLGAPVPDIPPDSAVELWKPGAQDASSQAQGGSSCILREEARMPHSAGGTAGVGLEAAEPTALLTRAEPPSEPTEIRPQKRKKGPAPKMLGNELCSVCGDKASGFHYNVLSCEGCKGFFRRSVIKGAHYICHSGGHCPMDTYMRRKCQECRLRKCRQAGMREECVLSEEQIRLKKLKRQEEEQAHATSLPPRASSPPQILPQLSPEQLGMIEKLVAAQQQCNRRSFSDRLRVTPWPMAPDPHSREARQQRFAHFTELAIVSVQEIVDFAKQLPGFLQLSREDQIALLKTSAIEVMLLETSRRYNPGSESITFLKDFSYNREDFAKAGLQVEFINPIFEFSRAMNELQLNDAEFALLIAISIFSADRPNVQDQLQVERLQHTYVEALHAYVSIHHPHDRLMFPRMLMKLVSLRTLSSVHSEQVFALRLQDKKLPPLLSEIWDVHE
# Sequence of Oxysterols receptor LXR-beta (Homo sapiens) (P55055 whole entry, looked up, the tested form may be a part): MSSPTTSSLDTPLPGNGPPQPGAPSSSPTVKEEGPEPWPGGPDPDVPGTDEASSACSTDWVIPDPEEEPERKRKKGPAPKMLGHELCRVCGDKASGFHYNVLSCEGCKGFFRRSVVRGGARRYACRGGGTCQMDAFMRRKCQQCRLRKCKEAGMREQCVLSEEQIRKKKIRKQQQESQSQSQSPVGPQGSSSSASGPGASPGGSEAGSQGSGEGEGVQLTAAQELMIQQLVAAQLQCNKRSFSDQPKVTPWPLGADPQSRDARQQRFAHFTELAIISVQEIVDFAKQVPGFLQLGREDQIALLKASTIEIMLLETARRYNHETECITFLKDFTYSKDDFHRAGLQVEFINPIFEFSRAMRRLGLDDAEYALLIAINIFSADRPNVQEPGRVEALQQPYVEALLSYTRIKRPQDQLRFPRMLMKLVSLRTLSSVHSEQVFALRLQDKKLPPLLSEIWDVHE
# Sequence of Nuclear receptor subfamily 4 group A member 2 (Homo sapiens) (P43354 whole entry, looked up, the tested form may be a part): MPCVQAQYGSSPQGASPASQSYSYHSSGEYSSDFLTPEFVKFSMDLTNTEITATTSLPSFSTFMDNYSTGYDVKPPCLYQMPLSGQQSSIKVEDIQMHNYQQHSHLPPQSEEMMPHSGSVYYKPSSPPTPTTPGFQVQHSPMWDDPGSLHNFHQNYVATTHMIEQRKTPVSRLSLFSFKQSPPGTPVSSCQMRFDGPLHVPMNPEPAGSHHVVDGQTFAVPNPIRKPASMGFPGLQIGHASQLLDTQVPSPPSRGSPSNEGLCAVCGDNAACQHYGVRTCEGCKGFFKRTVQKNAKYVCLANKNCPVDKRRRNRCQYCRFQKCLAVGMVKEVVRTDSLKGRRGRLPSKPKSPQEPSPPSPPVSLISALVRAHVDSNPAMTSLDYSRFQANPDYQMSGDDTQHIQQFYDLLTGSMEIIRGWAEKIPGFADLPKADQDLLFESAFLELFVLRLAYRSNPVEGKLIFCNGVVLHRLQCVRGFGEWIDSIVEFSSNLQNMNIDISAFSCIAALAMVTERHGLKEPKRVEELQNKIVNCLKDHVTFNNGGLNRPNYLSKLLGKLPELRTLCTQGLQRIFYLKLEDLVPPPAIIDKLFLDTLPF
# Sequence of X-box-binding protein 1 (Homo sapiens) (P17861 whole entry, looked up): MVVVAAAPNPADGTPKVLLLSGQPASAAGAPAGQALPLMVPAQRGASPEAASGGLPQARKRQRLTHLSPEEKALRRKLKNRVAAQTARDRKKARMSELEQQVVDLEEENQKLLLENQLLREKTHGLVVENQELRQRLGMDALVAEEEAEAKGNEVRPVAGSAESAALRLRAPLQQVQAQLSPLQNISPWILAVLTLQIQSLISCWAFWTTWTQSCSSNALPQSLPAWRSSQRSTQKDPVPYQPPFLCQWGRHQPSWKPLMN
# Sequence of Glucocorticoid receptor (Homo sapiens) (P04150 whole entry, looked up, the tested form may be a part): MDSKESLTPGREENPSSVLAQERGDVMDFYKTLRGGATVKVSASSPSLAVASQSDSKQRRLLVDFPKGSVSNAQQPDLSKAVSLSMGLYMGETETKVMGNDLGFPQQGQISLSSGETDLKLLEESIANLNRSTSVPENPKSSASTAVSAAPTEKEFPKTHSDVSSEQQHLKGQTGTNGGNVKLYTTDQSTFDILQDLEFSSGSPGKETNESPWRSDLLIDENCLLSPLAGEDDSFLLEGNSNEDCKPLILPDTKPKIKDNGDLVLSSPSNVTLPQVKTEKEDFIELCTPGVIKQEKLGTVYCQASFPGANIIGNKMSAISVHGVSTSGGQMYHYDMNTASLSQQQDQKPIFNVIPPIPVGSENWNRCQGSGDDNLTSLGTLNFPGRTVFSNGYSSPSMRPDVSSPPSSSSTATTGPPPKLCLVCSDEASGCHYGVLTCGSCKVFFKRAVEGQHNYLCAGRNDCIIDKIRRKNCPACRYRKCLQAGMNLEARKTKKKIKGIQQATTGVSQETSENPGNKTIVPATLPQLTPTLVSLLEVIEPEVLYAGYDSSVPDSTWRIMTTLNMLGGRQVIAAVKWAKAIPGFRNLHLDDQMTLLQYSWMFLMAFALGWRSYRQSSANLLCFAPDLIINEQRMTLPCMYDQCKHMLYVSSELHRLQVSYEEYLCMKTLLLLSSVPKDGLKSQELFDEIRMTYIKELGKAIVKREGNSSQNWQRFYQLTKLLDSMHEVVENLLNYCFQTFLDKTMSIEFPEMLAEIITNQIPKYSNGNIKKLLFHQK
# Sequence of Hepatocyte nuclear factor 4-alpha (Homo sapiens) (P41235 whole entry, looked up): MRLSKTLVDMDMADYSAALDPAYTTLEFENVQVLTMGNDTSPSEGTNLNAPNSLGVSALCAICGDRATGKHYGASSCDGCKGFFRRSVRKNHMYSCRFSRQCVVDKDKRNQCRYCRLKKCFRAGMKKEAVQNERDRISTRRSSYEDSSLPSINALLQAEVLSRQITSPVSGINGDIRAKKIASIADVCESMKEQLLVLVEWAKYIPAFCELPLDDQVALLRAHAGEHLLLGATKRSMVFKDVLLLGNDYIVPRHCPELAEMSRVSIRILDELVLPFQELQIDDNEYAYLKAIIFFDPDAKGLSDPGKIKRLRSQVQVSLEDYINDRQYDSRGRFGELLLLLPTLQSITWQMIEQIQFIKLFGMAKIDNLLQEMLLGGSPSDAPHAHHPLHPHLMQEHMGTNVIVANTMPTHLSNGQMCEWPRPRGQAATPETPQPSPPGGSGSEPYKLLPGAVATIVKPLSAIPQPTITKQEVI
compound,measurement,setting,value
CCOC(=O)c1ccccc1C,outcome,[1],inactive
same,outcome,[2],inactive
same,outcome,[3],inactive
same,outcome,[4],inactive
same,outcome,[5],inactive
same,outcome,[6],inactive
same,outcome,[7],inactive
C[Si](C)(C)N[Si](C)(C)C,outcome,[1],inactive
same,outcome,[2],inactive
same,outcome,[8],inactive
same,outcome,[9],inactive
same,outcome,[6],inactive
same,outcome,[7],inactive
COC(=O)[C@H](Cc1ccccc1)NC(=O)[C@@H](N)CC(=O)O (H-Asp-Phe-OMe),outcome,[1],inactive
same,outcome,[2],inactive
same,outcome,[3],inactive
same,outcome,[10],inactive
same,outcome,[11],inactive
same,outcome,[12],inactive
same,outcome,[5],inactive
same,outcome,[6],inactive
same,outcome,[13],inactive
same,outcome,[7],inactive
Cc1c(O)cccc1O,outcome,[1],inactive
same,outcome,[2],inactive
same,outcome,[8],inactive
same,outcome,[14],inactive
same,outcome,[4],inactive
same,outcome,[15],inactive
same,outcome,[16],inactive
same,outcome,[5],inactive
same,outcome,[9],inactive
same,outcome,[7],inactive
CCCC=C(C=O)CC,outcome,[1],inactive
same,outcome,[2],inactive
same,outcome,[8],inactive
same,outcome,[10],inactive
same,outcome,[4],inactive
same,outcome,[17],inactive
same,outcome,[6],inactive
same,outcome,[18],inactive
same,outcome,[7],inactive
CCCCC/C=C\C/C=C\CCCCCCCC(=O)O,outcome,[1],inactive
same,AC50,[2],100 µM (active)
same,outcome,[8],inactive
same,outcome,[10],inactive
same,AC50,[4],147 µM (active)
same,outcome,[17],inactive
same,outcome,[16],inactive
same,outcome,[9],inactive
same,outcome,[6],inactive
same,outcome,[7],inactive
Cn1cccc1,outcome,[1],inactive
same,outcome,[2],inactive
same,outcome,[8],inactive
same,outcome,[10],inactive
same,outcome,[4],inactive
same,outcome,[17],inactive
same,outcome,[15],inactive
same,outcome,[12],inactive
same,outcome,[7],inactive
COc1ccc(-c2coc3cc(O)cc(O)c3c2=O)cc1,outcome,[1],inactive
same,outcome,[2],inactive
same,AC50,[8],27 µM (active)
same,AC50,[10],0.432 µM (active)
same,AC50,[4],100 µM (active)
same,outcome,[17],inactive
same,outcome,[11],inactive
same,outcome,[12],inactive
same,outcome,[5],inactive
same,outcome,[6],inactive
same,outcome,[13],inactive
CCc1cccc(C)c1N(C(=O)CS(=O)(=O)O)C(C)COC (stereo not drawn),outcome,[1],inactive
same,outcome,[2],inactive
same,outcome,[8],inactive
same,AC50,[10],56.2 µM (active)
same,outcome,[4],inactive
same,outcome,[11],inactive
same,outcome,[16],inactive
same,outcome,[12],inactive
same,outcome,[9],inactive
same,outcome,[6],inactive
same,outcome,[18],inactive
same,outcome,[7],inactive
CC1=CCC(C(C)C)C=C1 (stereo not drawn),outcome,[1],inactive
same,outcome,[2],inactive
same,outcome,[3],inactive
same,outcome,[10],inactive
same,outcome,[4],inactive
same,outcome,[12],inactive
same,outcome,[5],inactive
same,outcome,[9],inactive
same,outcome,[6],inactive
same,outcome,[13],inactive
same,outcome,[18],inactive
same,outcome,[7],inactive
CCCC(C)C(=O)OCC (stereo not drawn),outcome,[1],inactive
same,outcome,[2],inactive
same,outcome,[8],inactive
same,outcome,[10],inactive
same,outcome,[4],inactive
same,outcome,[19],inactive
same,outcome,[15],inactive
same,outcome,[11],inactive
same,outcome,[6],inactive
same,outcome,[7],inactive
CN(C)Cc1cc(CN(C)C)c(O)c(CN(C)C)c1,outcome,[1],inactive
same,outcome,[2],inactive
same,outcome,[3],inactive
same,outcome,[10],inactive
same,outcome,[4],inactive
same,outcome,[6],inactive
same,outcome,[7],inactive

# From PubChem BioAssay (EPA / NIEHS)
